# The supplement of paper PMC8728848
# This excerpt belongs to a sample that is enriched for the strongest signals.
# B1: Cohesin-hLangerin (Homo sapiens) (protein)
# chain: LDDLDAVRIKVDTVNAKPGDTVRIPVRFSGIPSKGIANCDFVYSYDPNVLEIIEIEPGDIIVDPNPDKSFDTAVYPDRKIIVFLFAEDSGTGAYAITKDGVFATIVAKVKEGAPNGLSVIKFVEVGGFANNDLVEQKTQFFDGGANVGDTTEPATPTTPVTTPTTTDDLDAASYPRFMGTISDVKTNVQLLKGRVDNISTLDSEIKKNSDGMEAAGVQIQMVNESLGYVRSQFLKLKTSVEKANAQIQILTRSWEEVSTLNAQIPELKSDLEKASALNTKIRALQGSLENMSKLLKRQNDILQVVSQGWKYFKGNFYYFSLIPKTWYSAEQFCVSRNSHLTSVTSESEQEFLYKTAGGLIYWIGLTKAGMEGDWSWVDDTPFNKVQSARFWIPGEPNNAGNNEHCGNIKAPSLQAWNDAPCDKTFLFICKRPYVPSEPHHHHHH
# What was measured:
# Assay in all cases: glycan array binding signal (z-score within array); higher = stronger binding
# Conditions in all cases: glycan notation: IUPAC condensed, linker removed
# [1] = target: Fuc(a1-2)Gal(b1-3)[Fuc(a1-4)]GlcNAc(b1-2)Man(a1-3)[Fuc(a1-2)Gal(b1-3)[Fuc(a1-4)]GlcNAc(b1-2)Man(a1-6)]Man(b1-4)GlcNAc(b1-4)[Fuc(a1-6)]GlcNAc(b1-4)[Fuc(a1-6)]GlcNAc
# In short: (§1)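 Columns mapping to the same glycan were averaged after glycan names were converted to IUPAC-condensed notation. The data come from 3228 arrays in the Consortium for Functional Glycomics database, limited to those with an available protein sequence. Binding is reported as a within-array Z-score averaged across arrays of one protein sequence and across linkers.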
# Fuc(a1-2)Gal6S(b1-4)Glc = target: Fuc(a1-2)Gal6S(b1-4)Glc
# In short: as §1
# [2] = target: Fuc(a1-2)[Gal(a1-3)]Gal(b1-3)GlcNAc(b1-2)Man(a1-3)[Fuc(a1-2)[Gal(a1-3)]Gal(b1-3)GlcNAc(b1-2)Man(a1-6)]Man(b1-4)GlcNAc(b1-4)[Fuc(a1-6)]GlcNAc
# In short: as §1
# [3] = target: Fuc(a1-2)[Gal(a1-3)]Gal(b1-3)GlcNAc(b1-6)GalNAc
# In short: as §1
# [4] = target: Fuc(a1-2)[Gal(a1-3)]Gal(b1-4)GlcNAc(b1-2)Man(a1-3)[Fuc(a1-2)[Gal(a1-3)]Gal(b1-4)GlcNAc(b1-2)Man(a1-6)]Man(b1-4)GlcNAc(b1-4)[Fuc(a1-6)]GlcNAc
# In short: as §1
# [5] = target: Fuc(a1-2)[Gal(a1-3)]Gal(b1-4)GlcNAc(b1-3)[Fuc(a1-2)[Gal(a1-3)]Gal(b1-4)GlcNAc(b1-6)]GalNAc
# In short: as §1
# [6] = target: Fuc(a1-2)[Gal(a1-3)]Gal(b1-4)GlcNAc(b1-6)GalNAc
# In short: as §1
# [7] = target: Fuc(a1-2)[Gal(a1-4)]Gal(b1-4)GlcNAc
# In short: as §1
# [8] = target: Fuc(a1-2)[GalNAc(a1-3)]Gal(b1-3)GalNAc(a1-3)[Fuc(a1-2)]Gal(b1-4)GlcNAc
# In short: as §1
# [9] = target: Fuc(a1-2)[GalNAc(a1-3)]Gal(b1-3)GlcNAc(b1-2)Man(a1-3)[Fuc(a1-2)[GalNAc(a1-3)]Gal(b1-3)GlcNAc(b1-2)Man(a1-6)]Man(b1-4)GlcNAc(b1-4)[Fuc(a1-6)]GlcNAc
# In short: as §1
# [10] = target: Fuc(a1-3)[Gal(b1-4)]GlcNAc(b1-3)Gal(b1-4)[Fuc(a1-3)]GlcNAc
# In short: as §1
# [11] = target: Fuc(a1-3)[Gal(b1-4)]GlcNAc(b1-3)Gal(b1-4)[Fuc(a1-3)]GlcNAc(b1-3)Gal(b1-4)[Fuc(a1-3)]GlcNAc
# In short: as §1
# [12] = target: Gal(b1-3)GalNAc(a1-3)[Fuc(a1-2)]Gal(b1-4)Glc
# In short: as §1
# [13] = target: Gal(b1-3)GlcNAc(b1-2)Man(a1-3)[Gal(b1-3)GlcNAc(b1-2)Man(a1-6)]Man(b1-4)GlcNAc(b1-4)[Fuc(a1-6)]GlcNAc
# In short: as §1
# [14] = target: Gal(b1-3)GlcNAc(b1-2)Man(a1-3)[GlcNAc(b1-4)][Gal(b1-3)GlcNAc(b1-2)Man(a1-6)]Man(b1-4)GlcNAc(b1-4)GlcNAc
# In short: as §1
# [15] = target: Gal(b1-3)GlcNAc(b1-2)[Gal(b1-3)GlcNAc(b1-6)]Man(a1-6)[Gal(b1-3)GlcNAc(b1-2)Man(a1-3)]Man(b1-4)GlcNAc(b1-4)GlcNAc
# In short: as §1
# [16] = target: Gal(b1-3)GlcNAc(b1-3)Gal(b1-4)GlcNAc(b1-3)Gal(b1-4)GlcNAc(b1-2)[Gal(b1-3)GlcNAc(b1-3)Gal(b1-4)GlcNAc(b1-3)Gal(b1-4)GlcNAc(b1-6)]Man(a1-6)[Gal(b1-3)GlcNAc(b1-3)Gal(b1-4)GlcNAc(b1-3)Gal(b1-4)GlcNAc(b1-2)Man(a1-3)]Man(b1-4)GlcNAc(b1-4)[Fuc(a1-6)]GlcNAc
# In short: as §1
# Gal(b1-4)Glc = target: Gal(b1-4)Glc
# In short: as §1
# [17] = target: Gal(b1-4)GlcNAc(b1-2)Man(a1-3)Man(b1-4)GlcNAc(b1-4)GlcNAc
# In short: as §1
# [18] = target: Gal(b1-4)GlcNAc(b1-2)Man(a1-3)[Gal(b1-4)GlcNAc(b1-2)Man(a1-6)][GlcNAc(b1-4)]Man(b1-4)GlcNAc(b1-4)[Fuc(a1-6)]GlcNAc
# In short: as §1
# [19] = target: Gal(b1-4)GlcNAc(b1-3)Gal(b1-3)GlcNAc
# In short: as §1
# [20] = target: Gal(b1-4)GlcNAc(b1-3)Gal(b1-4)GlcNAc(b1-2)[Gal(b1-4)GlcNAc(b1-3)Gal(b1-4)GlcNAc(b1-6)]Man(a1-6)[Gal(b1-4)GlcNAc(b1-3)Gal(b1-4)GlcNAc(b1-2)Man(a1-3)]Man(b1-4)GlcNAc(b1-4)GlcNAc
# In short: as §1
# [21] = target: Gal(b1-4)GlcNAc(b1-3)Gal(b1-4)GlcNAc(b1-3)Gal(b1-4)GlcNAc(b1-3)Gal(b1-4)GlcNAc(b1-3)Gal(b1-4)GlcNAc(b1-2)[Gal(b1-4)GlcNAc(b1-3)Gal(b1-4)GlcNAc(b1-3)Gal(b1-4)GlcNAc(b1-3)Gal(b1-4)GlcNAc(b1-3)Gal(b1-4)GlcNAc(b1-6)]Man(a1-6)[Gal(b1-4)GlcNAc(b1-3)Gal(b1-4)GlcNAc(b1-3)Gal(b1-4)GlcNAc(b1-3)Gal(b1-4)GlcNAc(b1-3)Gal(b1-4)GlcNAc(b1-2)Man(a1-3)]Man(b1-4)GlcNAc(b1-4)[Fuc(a1-6)]GlcNAc
# In short: as §1
# [22] = target: Gal(b1-4)GlcNAc(b1-3)GalNAc
# In short: as §1
# Gal3S4S(b1-4)GlcNAc = target: Gal3S4S(b1-4)GlcNAc
# In short: as §1
# Gal6S(b1-3)GlcNAc6S = target: Gal6S(b1-3)GlcNAc6S
# In short: as §1
# Gal6S(b1-4)Glc6S = target: Gal6S(b1-4)Glc6S
# In short: as §1
# Gal6S(b1-4)GlcNAc = target: Gal6S(b1-4)GlcNAc
# In short: as §1
# Gal6S(b1-4)GlcNAc6S = target: Gal6S(b1-4)GlcNAc6S
# In short: as §1
# [23] = target: GlcNAc(a1-4)Gal(b1-4)GalNAc
# In short: as §1
# [24] = target: GlcNAc(b1-2)[GlcNAc(b1-4)]Man(a1-3)[GlcNAc(b1-4)][GlcNAc(b1-2)[GlcNAc(b1-6)]Man(a1-6)]Man(b1-4)GlcNAc(b1-4)[Fuc(a1-6)]GlcNAc
# In short: as §1
# [25] = target: GlcNAc(b1-3)Gal(b1-4)GlcNAc(b1-2)Man(a1-3)[GlcNAc(b1-3)Gal(b1-4)GlcNAc(b1-2)Man(a1-6)]Man(b1-4)GlcNAc(b1-4)GlcNAc
# In short: as §1
# [26] = target: GlcNAc(b1-3)Gal(b1-4)GlcNAc(b1-3)Gal(b1-4)GlcNAc(b1-2)[GlcNAc(b1-3)Gal(b1-4)GlcNAc(b1-3)Gal(b1-4)GlcNAc(b1-6)]Man(a1-6)[GlcNAc(b1-3)Gal(b1-4)GlcNAc(b1-3)Gal(b1-4)GlcNAc(b1-2)Man(a1-3)]Man(b1-4)GlcNAc(b1-4)[Fuc(a1-6)]GlcNAc
# In short: as §1
# [27] = target: Man(a1-2)Man(a1-2)Man(a1-6)[Man(a1-3)]Man
# In short: as §1
# [28] = target: Man(a1-2)Man(a1-3)[Man(a1-2)Man(a1-6)]Man(a1-6)[Man(a1-2)Man(a1-2)Man(a1-3)]Man
# In short: as §1
# [29] = target: Man(a1-2)Man(a1-3)[Man(a1-6)]Man(a1-6)[Man(a1-2)Man(a1-3)]Man(b1-4)GlcNAc(b1-4)GlcNAc
# In short: as §1
# [30] = target: Man(a1-2)Man(a1-6)[Man(a1-3)]Man(a1-6)[Man(a1-2)Man(a1-2)Man(a1-3)]Man(b1-4)GlcNAc(b1-4)GlcNAc
# In short: as §1
# Neu5Ac(a2-3)Gal = target: Neu5Ac(a2-3)Gal
# In short: as §1
# [31] = target: Neu5Ac(a2-3)Gal(b1-3)GlcNAc(b1-3)GalNAc
# In short: as §1
# [32] = target: Neu5Ac(a2-3)Gal(b1-3)[Fuc(a1-4)]GlcNAc(b1-3)Gal(b1-4)[Fuc(a1-3)]GlcNAc
# In short: as §1
# [33] = target: Neu5Ac(a2-3)Gal(b1-4)GlcNAc(b1-2)[Neu5Ac(a2-3)Gal(b1-4)GlcNAc(b1-6)]Man(a1-6)[Neu5Ac(a2-3)Gal(b1-4)GlcNAc(b1-2)Man(a1-3)][GlcNAc(b1-4)]Man(b1-4)GlcNAc(b1-4)GlcNAc
# In short: as §1
# [34] = target: Neu5Ac(a2-3)Gal(b1-4)[Fuc(a1-3)]GlcNAc(b1-3)GalNAc
# In short: as §1
# [35] = target: Neu5Ac(a2-8)Neu5Ac(a2-3)Gal(b1-3)GalNAc(b1-4)[Neu5Ac(a2-3)]Gal(b1-4)Glc
# In short: as §1
# [36] = target: Neu5Ac(b2-6)Gal(b1-4)GlcNAc
# In short: as §1
# [37] = target: Neu5Gc(a2-8)Neu5Ac(a2-3)Gal(b1-4)GlcNAc
# In short: as §1
# [38] = target: Neu5Gc(a2-8)Neu5Gc(a2-6)Gal(b1-4)GlcNAc
# In short: as §1
binder,measurement,setting,value
B1,glycan array binding signal (z-score),[1],0.805
same,glycan array binding signal (z-score),Fuc(a1-2)Gal6S(b1-4)Glc,-0.399
same,glycan array binding signal (z-score),[2],3.97
same,glycan array binding signal (z-score),[3],-0.238
same,glycan array binding signal (z-score),[4],3.4
same,glycan array binding signal (z-score),[5],1.3
same,glycan array binding signal (z-score),[6],-0.388
same,glycan array binding signal (z-score),[7],-0.301
same,glycan array binding signal (z-score),[8],-0.411
same,glycan array binding signal (z-score),[9],2.27
same,glycan array binding signal (z-score),[10],-0.026
same,glycan array binding signal (z-score),[11],-0.424
same,glycan array binding signal (z-score),[12],-0.311
same,glycan array binding signal (z-score),[13],0.003
same,glycan array binding signal (z-score),[14],4.37
same,glycan array binding signal (z-score),[15],4.81
same,glycan array binding signal (z-score),[16],5.37
same,glycan array binding signal (z-score),Gal(b1-4)Glc,-0.309
same,glycan array binding signal (z-score),[17],-0.352
same,glycan array binding signal (z-score),[18],-0.449
same,glycan array binding signal (z-score),[19],-0.419
same,glycan array binding signal (z-score),[20],3.41
same,glycan array binding signal (z-score),[21],0.332
same,glycan array binding signal (z-score),[22],-0.438
same,glycan array binding signal (z-score),Gal3S4S(b1-4)GlcNAc,-0.417
same,glycan array binding signal (z-score),Gal6S(b1-3)GlcNAc6S,5.12
same,glycan array binding signal (z-score),Gal6S(b1-4)Glc6S,4
same,glycan array binding signal (z-score),Gal6S(b1-4)GlcNAc,3.76
same,glycan array binding signal (z-score),Gal6S(b1-4)GlcNAc6S,4.85
same,glycan array binding signal (z-score),[23],-0.401
same,glycan array binding signal (z-score),[24],-0.2
same,glycan array binding signal (z-score),[25],-0.336
same,glycan array binding signal (z-score),[26],4.94
same,glycan array binding signal (z-score),[27],5.38
same,glycan array binding signal (z-score),[28],6.69
same,glycan array binding signal (z-score),[29],-0.429
same,glycan array binding signal (z-score),[30],6.34
same,glycan array binding signal (z-score),Neu5Ac(a2-3)Gal,-0.391
same,glycan array binding signal (z-score),[31],-0.31
same,glycan array binding signal (z-score),[32],3.62
same,glycan array binding signal (z-score),[33],-0.447
same,glycan array binding signal (z-score),[34],0.356
same,glycan array binding signal (z-score),[35],-0.417
same,glycan array binding signal (z-score),[36],-0.412
same,glycan array binding signal (z-score),[37],-0.431
same,glycan array binding signal (z-score),[38],-0.412
